Drawing on PubChem BioAssay (NCI), this text covers growth for seven compounds.

What all share (assay): NCI-60 one-dose screen, 48 h (100 = growth as untreated, 0 = no growth, -100 = all killed)
Conditions in all cases: 10 µM unless noted

Test [1] has as its system NCI-H23 lung.
Test [2] relates to NCI-H226 lung.
Test [3] concerns NCI-H322M lung.
Test [4] relates to HOP-62 NSCLC.
Test [5] concerns NCI-H460 lung.
The subject of test [6] is HOP-92 NSCLC.
Test [7] concerns NCI-H522 lung.
Test [8] concerns A549/ATCC NSCLC.
Test [9] concerns 786-0 renal.
Test [10] relates to COLO 205 colon.
The test system of test [11] is DU-145 prostate.
The subject of test [12] is K-562 leukemia.
For test [13], the system named is MALME-3M melanoma.
Test [14] deals with MDA-MB-231 breast.
The subject of test [15] is RXF 393 renal.
The subject of test [16] is SF-268 CNS.
The test system of test [17] is SF-295 CNS.
The subject of test [18] is SF-539 CNS.
Test [19] relates to UACC-257 melanoma.
Test [20] concerns M14 melanoma.

The structures appear in SMILES notation. This is part of a sample that, as a whole, favours compounds with a hit. Of some 83,000 tested, about 20% had one in any assay.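 The endpoint reported here, percent growth, reads 100 for growth as untreated, 0 for no net growth and -100 for all cells dead.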 Values without a mark were called inactive. The source made the active and inactive calls. How the source made its calls: active means growth percent below 10; inactive means the rest.

As to `C=CCn1cc(-c2nc3ccccc3s2)c2cc(-c3ccc4c5c(cccc35)C(=O)N(CCO)C4=O)ccc21`, the growth in test [1] is 99.7%; in [2], 90.3%; in test [3] it was 98.8%; in [4], 90.6%; in [5], 98.1%; in [6], 78.7%. Further, the growth is 88.7% in test [7]; 95% in [8]; 97.6% in test [9]; 116% in [10]; 107% in [11]; 90.8% in test [12]. Moreover, the growth in [13] is 119%; in [14], 85.2%; in test [15], 100%; in test [16] it was 90.5%; in [17], 91.2%; in [18], 104%. The growth in test [19] is 107%; in [20], 106%.

For `CCN1C(=O)N(c2ccccc2)C2NC(=S)N(/N=C/C=C/c3ccccc3OC)C21` (stereo not given), the growth was 39.6% in [1]; 49.9% in test [2]; 41.8% in test [3]; 35.1% in [4]; 3.66% (active) in [5]; 43.4% in test [6]. The growth in test [7] was 9.88% (active); in test [8] it was 24.1%; in test [9], 26%; in [10] it was 6.54% (active); in [11], 5.45% (active); in test [12], 9.41% (active). Moreover, the growth in [13] is 40.9%; in test [14], 16.7%; in test [15], 62.2%; in [16] it was 47.3%; in test [17] it was 14.2%; in [18], -13.3% (active). Moreover, the figures for the growth in test [19] and in test [20] were 22% and 11.2%, respectively.

Regarding `CCOC(=O)c1cnn(CC(C)O)c1NC(=O)NCc1ccccc1C(F)(F)F` (stereo not given), the growth in test [1] was 98.8%; in test [2], 104%; in test [3] it was 97.5%; in test [4], 102%; in [5], 109%; in test [6] it was 84.5%. Further, the growth was 60.8% in test [7]; 82.1% in test [8]; 93.8% in [9]; 112% in test [10]; 105% in [11]; 86.3% in [12]. Besides, the growth in test [13] was 101%; in test [14] it was 105%; in test [15] it was 111%; in test [16], 101%; in test [17], 92.6%; in test [18], 98.3%. For the same compound, the values for the growth in test [19] and in test [20] were 89.7% and 88.6%, respectively.

As for `Cc1ccc(C2CC(c3cccc(Nc4ccncc4)c3)=Nc3c(N)nc(N)nc3N2)cc1` (stereo not given), the growth in test [1] was 56%; in [2] it was 88.9%; in [3], 67.4%; in [4], 86.4%; in test [5], 23.1%; in [6], 49.8%. In addition, the growth in [7] is 75.7%; in test [8], 28.3%; in test [9] it was 36.4%; in test [10] it was 52.3%; in [11] it was 70.9%; in test [12], 21.3%. Moreover, the growth in test [13] is 78.7%; in [14] it was 66.1%; in test [15], 55.6%; in [16] it was 63.1%; in test [17] it was 67%; in [18] it was 67.9%. Also, the growth in [19] was 63.7%; in test [20] it was 42.3%.

As to `O=C(Cn1nc(-c2cccc3ccccc23)ccc1=O)NCc1cccc(Cl)c1`, the growth in test [1] was 45.2% [50 µM]; in [2], 38.2% [50 µM]; in test [3] it was 70.4% [50 µM]; in test [4], 72.2% [50 µM]; in test [5], 32.2% [50 µM]; in [6] it was 26.3% [50 µM]. The growth is 17.1% [50 µM] in test [7]; 28.5% [50 µM] in [8]; 37.7% [50 µM] in [9]; 37.3% [50 µM] in [10]; 55.7% [50 µM] in test [11]; 20.4% [50 µM] in [12]. The growth in test [13] is 70.5% [50 µM]; in test [14], 55% [50 µM]; in [15], 37.7% [50 µM]; in [16] it was 52.9% [50 µM]; in test [17], 18.7% [50 µM]; in [18] it was 58.3% [50 µM]. In addition, the growth in test [19] is 44.2% [50 µM]; in test [20], 34% [50 µM].

Turning to `CCOC(=O)CC[C@H](NC(=O)c1ccc(N(C)Cc2cnc3nc(N)nc(N)c3n2)c2ccccc12)C(=O)OCC`, the growth in test [1] was 25.5%; in test [2], 72.6%; in test [3], 46.3%; in [4], 29.4%; in test [5], 13.8%; in test [6], 51.7%. In addition, the growth was 22.4% in [7]; 9.28% (active) in test [8]; 27.5% in test [9]; 36.9% in [10]; 28.3% in test [11]; 18.8% in test [12]. Besides, the growth in test [13] is 62.1%; in test [14] it was 59.4%; in [15] it was 48.7%; in test [16], 32.9%; in test [17] it was 24.3%; in test [18], 26.1%. Besides, the growth was 25.3% in test [19] and 23% in test [20].

For `O=C(/C=C/c1ccccc1)c1ccc(-n2cc(CN3CCN(c4cc5c(cc4F)c(=O)c(C(=O)O)cn5C4CC4)CC3)nn2)cc1`, the growth was 79.7% in test [1]; 73% in test [2]; 84.4% in test [3]; 79.6% in [4]; 76.1% in test [5]; 79.6% in test [6]. Also, the growth in test [7] was 80.1%; in [8], 88.9%; in [9], 54.2%; in [10], 108%; in [11], 76.3%; in [12], 56%. For the same compound, the growth was 91.2% in test [13]; 89.4% in test [14]; 58.3% in test [15]; 70.4% in test [16]; 91.7% in test [17]; 69% in test [18]. In addition, the values for the growth in test [19] and in test [20] were 91% and 84.4%, respectively.
